An excerpt weighted towards active compounds, which were near 19% of everything screened.
HT1080 IDH1KD tx: HT-1080 IDH1 knockdown cell toxicity (counter line). Potency, µM (doses to about 46.1 µM), inactives show at the highest dose activity, negative = toxicity, most hits filed as cytotoxic. AID 686971. 2% of 360,000 active. HT-1080 IDH1 knockdown viability, ATP luminescence, 48 h;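 further: potency means the concentration at half of the fitted maximal effect; 0% = DMSO wells and -100% = cell-free medium wells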
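Knockdown cells (IDH1KD HT-1080) received compounds 2 h after plating at 750 cells/well and were kept 48 h at 37 °C in 5% FBS RPMI. A CellTiter-Glo luminescence read gave % activity for curve fitting.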
TDP1 cell CPT: growth inhibition of DT40 Tdp1-/-;hTDP1 cells with camptothecin (screen for TDP1 inhibitors); Potency, µM (top dose mostly 46.2 µM), for inactives: top-dose activity change, negative = growth inhibition, most hits filed as inhibitors; chicken DT40 Tdp1-/-;hTDP1 cells + 20 nM CPT, ATP luminescence, 48 h; 12% of 420,000 active; further: potency means the concentration at half of the fitted maximal effect; nearly all actives have a fitted effect of over 55% in size
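Chicken DT40 Tdp1-/- cells stably complemented with human TDP1 were seeded at 400 cells/well in medium containing 20 nM camptothecin, exposed to pin-transferred compounds, and grown at 37 °C for at least 48 hr. Viability was read as ATP luminescence.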
TDP1 cell noCPT: qHTS for Inhibitors of human tyrosyl-DNA phosphodiesterase 1 (TDP1): qHTS in cells in absence of CPT; DT40 Tdp1-/- hTDP1 cells, no CPT, ATP luminescence, 48 h; Potency, µM (top dose mostly 46.2 µM), for the others: at the highest dose activity change, negative = growth inhibition, hits mostly inhibitors; 15% of 420,000 active; AID 686978, 2013; further: potency means the concentration at half of the fitted maximal effect; nearly all actives have a fitted effect of over 55% in size
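Luminescent ATP content (CellTiter-Glo) served as the growth readout. Knockout chicken DT40 cells expressing human TDP1 were exposed to compounds without camptothecin for a minimum 48 hr at 37 °C.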
HT1080NT lethal: kills 2HG-producing HT-1080-NT fibrosarcoma cells; HT-1080-NT fibrosarcoma viability, CellTiter-Glo ATP luminescence, 48 h; Potency, µM (doses to about 46.1 µM), for inactives: at the highest dose activity, negative = less viability, most hits filed as cytotoxic; 1.6% of 360,000 active;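 further: NT is the 2HG producing partner of a matched IDH1 knockdown line; potency means the concentration at half of the fitted maximal effect; 0% = DMSO-treated cells and -100% = media-only wells without cells; nearly all actives have a fitted effect of over 55% in size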
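Viability of the 2HG-overproducing fibrosarcoma line after 48 hours of compound exposure at 37 degrees C was determined by luminescence with CellTiter-Glo, and concentration-effect curves were then fitted and categorized.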
IL-1B inflam inh: inflammasome signaling inhibition, IL-1 beta readout. THP-1 LPS/ATP IL-1B secretion, AlphaLISA, 16 h; hits give low values. activity change, % at 57.5 µM. 4.7% of 360,000 active; in the data active means activity change below about -50%; inconclusive means mostly about -30% to -49%
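THP-1 cells pretreated 1 hr with compounds (up to 57.5 uM final), then stimulated with LPS (250 ng/mL final) plus ATP (1.25 mM final); secreted IL-1B measured by AlphaLISA after 16 hr, decreased signal indicating inhibition.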
An asterisk follows results filed as active; i = inactive; ? = inconclusive; / = no result given; [ ] = remark or other dose. Unless noted, the call rests on the fitted dose curve; in most records, active means well fitted curve in the direction sought with a large enough effect; inconclusive means small, poorly fitted or top-dose-only effect, or another doubt; inactive means no such curve, though single readings can be large; an effect the other way counts as inactive or inconclusive. Unless noted, on the % scale 0 is the no-effect control and ±100 the full control effect.

SMILES	HT1080 IDH1KD tx	TDP1 cell CPT	TDP1 cell noCPT	HT1080NT lethal	IL-1B inflam inh
COc1ccc(NC(=S)N/N=C/c2cccn2Cc2ccc(F)cc2Cl)cc1	-11%	23µM*	10µM*	-15%	17
Cc1ccc(OCC(=O)c2ccc(Cl)s2)c([N+](=O)[O-])n1	5%	3.7µM*	13µM*	1%	-73*
O=C(/C=C/c1cccnc1)c1cccc(O)c1	?	2.9µM*	2.9µM*	21µM*	-3
CCCC(C(=O)NC1CCCC1)N(C(=O)c1snc(C(N)=O)c1N)c1ccc(F)cc1 (configuration not stated)	0%	-10%	-26%	4%	-15
COc1cc(-c2nc3cnccn3c2Nc2ccc(C(C)C)cc2)ccc1O	?	9.2µM*	8.2µM*	?	-81*
CCCCCc1c(-c2ccc(F)cc2F)ncn1CCc1ccccc1OC	?	?	21µM*	?	-100*
CC(C)(C)c1ccc(/C=N/NC(=S)NCc2ccccc2)cc1	9%	?	?	-1%	35
CC(C)(C)C(=O)/C=C/Nc1ccccc1O	13µM*	12µM*	13µM*	?	0
COc1ccc2c(c1)OCC(Cc1ccc(OC)c(OC)c1)C2O (configuration not stated)	/	0%	?	/	/
c1ccc(CNc2c(-c3cccc(SC4CCCCC4)c3)nc3ccccn23)cc1	?	?	?	?	-28
O=C(COc1ccc(Cl)cc1)NCc1cn2cc(Cl)ccc2n1	-16%	-1%	-25%	-11%	-8
Cc1ccn2c(-c3csc(NCc4ccccc4)n3)c(C)nc2c1	?	?	15µM*	?	-21
CCC(C(=O)NC1CCCC1)N(C(=O)Cn1nnc(-c2ccc(C)cc2)n1)C1CCCC1 (configuration not stated)	17%	26µM*	18µM*	9%	-54*
CC(C)C[C@H]1CN=C(Nc2ccccc2)N1CC1CCCC1	0%	?	16µM*	-3%	-21
CCCc1ccc(-c2cc(C(=O)NCCc3ccc(S(N)(=O)=O)cc3)c3ccccc3n2)cc1	?	15µM*	12µM*	?	?
Cc1ccccc1C(NC(=O)C1CCN(Cc2ccc(Oc3ccccc3)cc2)CC1)c1ccsc1 (configuration not stated)	?	18µM*	18µM*	21µM*	?
CCOc1ccc(C(=O)Nc2ccccc2N2CCN(C(=O)c3ccccc3)CC2)cc1[N+](=O)[O-]	-11%	7.3µM*	12µM*	-5%	-24
CCn1nc(-c2ccc(C)cc2)nc2c(=O)n(C)c(=O)nc1-2	/	1.6µM*	2.2µM*	/	/
CC1CCCC(NC(=O)Cn2cc(Br)ccc2=O)C1C (configuration not stated)	11%	?	2%	5%	4
O=C(CN(C(=O)c1csnn1)c1cccc(Cl)c1)NC1CCCCC1	1%	-1%	-15%	9%	6
Cc1cc2nc(-c3ccc(NC(=O)c4ccccc4F)cc3)oc2cc1C	/	?	8.2µM*	/	/
O=C(NCCc1ccc(Cl)cc1)c1cc(-c2ccccn2)nc2ccccc12	8%	?	?	3%	0
CC1=Nc2ccccc2/C1=C\c1nc(-c2ccccc2)oc1O	-5%	5%	-9%	-4%	31
COc1cc(CN2CCC(C(=O)NCC(C)(C)CN(C)C)CC2)ccc1OCc1ccccc1	-22%	6.5µM*	?	?	-9
CN1CCN(CCCC(=O)c2ccc(F)cc2)CC1	-16%	-3%	17%	-2%	-8
SMILES	HT1080 IDH1KD tx	TDP1 cell CPT	TDP1 cell noCPT	HT1080NT lethal	IL-1B inflam inh
CC(C)Cc1nc2sc3c(c2c(=O)n1N)CC(C(C)C)OC3 (configuration not stated)	?	16µM*	2.6µM*	20%	-2
N#Cc1ccc(N/N=C/c2cn(-c3ccccc3)nc2-c2ccccc2)c([N+](=O)[O-])c1	14%	3.7µM*	8.2µM*	7%	11
CC(C)OCCCn1c(SCc2ccccc2C#N)nc2c(sc3ccccc32)c1=O	/	9%	-1%	/	/
COc1ccc(CCNS(=O)(=O)c2cccs2)cc1	-3%	-7%	-16%	-4%	8
Cc1ccccc1NC(=O)COc1ccccc1C(=O)Nc1ccccc1	-2%	-6%	-30%	0%	/
COc1ccc(-n2ncc3c2CC(C)(C)CC3NC(=O)Cc2nonc2C)cc1 (configuration not stated)	-1%	-16%	?	2%	-11
CCN(CC)C(=S)S	/	24µM*	?	/	/
Cc1ccc(OC(C)C(=O)Nc2nonc2-c2ccc(Br)cc2)cc1C (configuration not stated)	/	?	18µM*	/	/
NC(=S)N/N=C/c1ccc(C(F)(F)F)cc1	21µM*	21µM*	16µM*	?	0
CC(=O)N1CCCc2ccc(NS(=O)(=O)c3ccc(C)cc3)cc21	-17%	?	26µM*	-21%	21
Cc1nn(C)c(C)c1CCC(=O)O	2%	6%	-12%	0%	29
CC1=CC(c2ccccc2)NC(=S)N1 (configuration not stated)	-2%	-13%	-2%	-1%	0
NC(=O)c1ccsc1NC(=O)COC(=O)c1ccc([N+](=O)[O-])o1	-1%	?	-9%	1%[9.24 µM]	3
O=C(NCc1ccc(F)cc1F)Nc1cnccc1C(F)(F)F	-5%	-14%	?	3%	0
O=C(O)C1CCN(S(=O)(=O)c2ccc(N3CCOCC3)c([N+](=O)[O-])c2)CC1	14%	-4%	?	-7%	-13
O=C(Nc1cccc(S(=O)(=O)NC2=NCCC2)c1)c1cn(-c2ccccc2)nc1-c1ccc(F)cc1	?	3.7µM*	2.6µM*	?	?
CCC(C)NC(=O)CCNS(=O)(=O)c1ccc(Br)cc1 (configuration not stated)	-9%	-4%	3%	4%	-3
CN1CCN(C(=O)C23CC4CC(C2)CC(c2ccccc2)(C4)C3)CC1	0%	?	?	-25%	-53*
CCOc1ccccc1-n1c(CN2CCN(C(=O)c3ccco3)CC2)nc2ccccc2c1=O	10µM*	?	?	5.6µM*	-103*
COc1cccc(/C=N/n2c(COc3ccccc3)n[nH]c2=S)c1OC	0%	-7%	-27%	3%	50
COc1ccc(-c2cc([C@H]3[C@@H]4C=CCC[C@@]4(C)C(=O)N3Cc3ccccc3)ccc2F)cc1	?	?	26µM*	-22%	4

Source: PubChem BioAssay
